# From PubChem BioAssay AID1159580 (chemical genetic matrix, 2015)
# Out of some 5,500 compounds screened, about 2,000 (36%) were called active. About 18% were inconclusive and are not listed. This is one part of the list. A number with no mark means an inactive call. No stated cut-off is given here; in the data, active means normalized growth mostly below about 0.91 (no sharp cut-off); inconclusive means no clear call, values can overlap the other calls; inactive means mostly above about 0.92.
# Experiment: chemical genetic growth profiling, strain panel (AID 1159580);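 further: tested at 20 µM; growth read once vehicle control cultures reached saturation at 30 °C; 1 = growth at the plate median or of vehicle wells; lower values mean less growth of the strain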
# Conditions: growth OD
# [1] = S. cerevisiae deletion strains, locus YAL013W, strain DEP1, active compounds read low
# [2] = S. cerevisiae deletion strains, locus YBR229C, strain ROT2, active compounds read low
# [3] = S. cerevisiae deletion strains, locus YDL101C, strain DUN1, active compounds read low
# [4] = S. cerevisiae deletion strains, locus YDL134C, strain PPH21, active compounds read low
# [5] = S. cerevisiae deletion strains, locus YDR150W, strain NUM1, active compounds read low
# [6] = S. cerevisiae deletion strains, locus YEL061C, strain CIN8, active compounds read low
# [7] = S. cerevisiae deletion strains, locus YGR078C, strain PAC10, active compounds read low
# [8] = S. cerevisiae deletion strains, locus YGR229C, strain SMI1, active compounds read low
# [9] = S. cerevisiae deletion strains, locus YHR030C, strain SLT2, active compounds read low
# [10] = S. cerevisiae deletion strains, locus YHR087W, strain rtc3, active compounds read low
# [11] = S. cerevisiae deletion strains, locus YJR043C, strain POL32, active compounds read low
# [12] = S. cerevisiae deletion strains, locus YJR075W, strain HOC1, active compounds read low
# [13] = S. cerevisiae deletion strains, locus YLR039C, strain RIC1, active compounds read low
# [14] = S. cerevisiae deletion strains, locus YLR058C, strain SHM2 (second series), active compounds read low
# [15] = S. cerevisiae deletion strains, locus YLR085C, strain ARP6, active compounds read low
# [16] = S. cerevisiae deletion strains, locus YLR262C, strain YPT6, active compounds read low
# [17] = S. cerevisiae deletion strains, locus YML094W, strain GIM5, active compounds read low
# [18] = S. cerevisiae deletion strains, locus YMR219W, strain ESC1, active compounds read low
# [19] = S. cerevisiae deletion strains, locus YMR263W, strain SAP30, active compounds read low
# [20] = S. cerevisiae deletion strains, locus YNL128W, strain TEP1, active compounds read low
# [21] = S. cerevisiae deletion strains, locus YNL153C, strain GIM3, active compounds read low
# [22] = S. cerevisiae deletion strains, locus YNL298W, strain CLA4 (second series), active compounds read low
# [23] = S. cerevisiae deletion strains, locus YNL322C, strain KRE1, active compounds read low
# [24] = S. cerevisiae deletion strains, locus YNR030W, strain Alg12, active compounds read low
# [25] = S. cerevisiae deletion strains, locus YOL006C, strain TOP1, active compounds read low
# [26] = S. cerevisiae deletion strains, locus YPL055C, strain LGE1, active compounds read low
# [27] = S. cerevisiae deletion strains, locus YPL241C, strain CIN2, active compounds read low
# [28] = S. cerevisiae deletion strains, locus YPR135W, strain CTF4, active compounds read low
compound,measurement,setting,value
COc1cc(C2OC(c3cc(C)ccc3[N+](=O)[O-])=NN2C(C)=O)cc(OC)c1OC (stereo not given),normalized growth,[1],0.986
same,normalized growth,[2],0.975
same,normalized growth,[3],1.04
same,normalized growth,[4],0.999
same,normalized growth,[5],0.993
same,normalized growth,[6],0.941
same,normalized growth,[7],1
same,normalized growth,[8],0.999
same,normalized growth,[9],0.948
same,normalized growth,[10],0.963
same,normalized growth,"S. cerevisiae deletion strains, locus YJL187C, strain SWE1, active compounds read low",0.98
same,normalized growth,[11],1
same,normalized growth,[12],0.999
same,normalized growth,"S. cerevisiae deletion strains, locus YKL190W, strain CNB1, active compounds read low",0.993
same,normalized growth,[13],0.969
same,normalized growth,[14],0.978
same,normalized growth,[15],0.967
same,normalized growth,[16],0.948
same,normalized growth,[17],0.98
same,normalized growth,[18],0.984
same,normalized growth,[19],0.999
same,normalized growth,[20],0.991
same,normalized growth,[21],1.02
same,normalized growth,[22],1.01
same,normalized growth,[23],0.993
same,normalized growth,[24],0.985
same,normalized growth,[25],0.924
same,normalized growth,[26],0.972
same,normalized growth,[27],1.01
same,normalized growth,[28],1.04
N#CC(NCc1ccccc1)c1ccc(Cl)c(Cl)c1 (stereo not given),normalized growth,[1],1
same,normalized growth,[2],0.983
same,normalized growth,[3],0.974
same,normalized growth,[4],0.848 (active)
same,normalized growth,[5],0.923
same,normalized growth,[6],0.985
same,normalized growth,[7],0.984
same,normalized growth,[8],0.989
same,normalized growth,[9],0.887
same,normalized growth,[10],1.01
same,normalized growth,[11],1.01
same,normalized growth,[12],0.968
same,normalized growth,[13],0.929
same,normalized growth,[14],0.995
same,normalized growth,[15],0.977
same,normalized growth,[16],0.957
same,normalized growth,[17],0.958
same,normalized growth,[18],0.998
same,normalized growth,[19],0.974
same,normalized growth,"S. cerevisiae deletion strains, locus YMR307W, strain GAS1, active compounds read low",0.818
same,normalized growth,[20],0.994
same,normalized growth,[21],0.98
same,normalized growth,[22],0.96
same,normalized growth,[23],1.01
same,normalized growth,[24],0.968
same,normalized growth,[25],0.982
same,normalized growth,[26],0.988
same,normalized growth,[27],0.938
same,normalized growth,[28],0.938
same,normalized growth,"S. cerevisiae strains, strain wild type, active compounds read low",1
